# Source: PubChem BioAssay (NCI)
# About 83,000 compounds went through this panel and 20% of them were active in at least one assay; those are over-represented in the sample as a whole.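 96-well plates, one dose, 48 hours. Percent growth reported; active if below 10.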 Values without a mark were called inactive. Activity calls are given as the source filed them.
# How the values were obtained:
# Experiment in all cases: NCI-60 one-dose screen, 48 h (100 = growth as untreated, 0 = no growth, -100 = all killed)
# Conditions in all cases: 10 µM unless noted
# [1] = system: DU-145 prostate
# [2] = system: K-562 leukemia
# [3] = system: MALME-3M melanoma
# [4] = system: MDA-MB-231 breast
# [5] = system: RXF 393 renal
# [6] = system: SF-268 CNS
# [7] = system: SF-295 CNS
# [8] = system: SF-539 CNS
# [9] = system: UACC-257 melanoma
# [10] = system: M14 melanoma
# [11] = system: HCT-15 colon
# [12] = system: HT29 colon
# [13] = system: SNB-75 CNS
# [14] = system: SNB-19 CNS
# [15] = system: U251 CNS
# [16] = system: PC-3 prostate
# [17] = system: SK-MEL-5 melanoma
# [18] = system: UACC-62 melanoma
# [19] = system: LOX IMVI melanoma
# [20] = system: SK-MEL-28 melanoma
Structure (SMILES),growth [1],growth [2],growth [3],growth [4],growth [5],growth [6],growth [7],growth [8],growth [9],growth [10],growth [11],growth [12],growth [13],growth [14],growth [15],growth [16],growth [17],growth [18],growth [19],growth [20]
O=C(O)c1ccc2c(c1)CCC2,118%,91.3%,106%,117%,120%,111%,103%,105%,105%,101%,104%,103%,107%,103%,104%,106%,108%,113%,97%,112%
O=C(c1ccccc1)N1N=C(c2ccccc2)CC1c1nnc2n(Cc3ccccc3)c(=O)c3c4c(sc3n12)CCCC4 (stereo not given),116%,116%,85.2%,111%,104%,99.3%,138%,92.1%,112%,111%,102%,101%,108%,101%,98.3%,97.9%,109%,112%,91.8%,106%
COc1cc(/C=C/C(=O)N2CCN(C(=O)c3cc(OC)c(OC)c(OC)c3)CC2)ccc1OCCCN1C(=O)c2cccc3cccc(c23)C1=O,79.1%,78.7%,125%,101%,74.2%,90.6%,71.9%,99.9%,101%,99.3%,72%,91.8%,93.1%,99.5%,83.4%,25.5%,75.5%,64.3%,68.8%,81.9%
COc1cccc(C(=O)NCCCNc2cc(-c3cn(-c4ccccc4)nc3-c3cccc(OC)c3)ccn2)c1,65.8%,22.8%,51.7%,44%,66.8%,63.9%,44%,85.3%,30%,34.4%,35.5%,27.7%,63.5%,65%,39.7%,27.4%,9.17% (active),26.2%,51.8%,65.7%
Cc1nn(-c2ccccc2)c(Cl)c1/C=C(/NC(=O)c1ccccc1)c1nc2ccccc2[nH]1,117%,88.4%,48.9%,85.5%,119%,104%,92.9%,110%,90.1%,70%,94.1%,75.3%,96.9%,101%,92.4%,78%,107%,75%,96.8%,83.6%
CN(C)CC1=NC2SC=C(c3ccccc3)C2C(=O)N1CC#N (stereo not given),111%,60%,83.1%,92%,81.3%,109%,99.2%,101%,108%,105%,105%,101%,87.6%,108%,104%,71.4%,107%,87.3%,99.7%,119%
Cc1ccc2nc(NC(=O)CSc3nc(-c4ccccc4)c(C#N)c(=O)n3Cc3ccccc3)sc2c1,103%,73.3%,78.6%,82.5%,75.8%,92.1%,95.3%,90.4%,98.3%,88.1%,96.6%,105%,63.5%,78.3%,87.8%,71.9%,83.1%,53.5%,83.1%,79.1%
COc1cc(/C=N/Nc2ncc(-c3cc4cc5c(cc4o3)OCO5)s2)cc(OC)c1OC,48%,30.1%,93.8%,46.5%,66.3%,74.9%,67.1%,81.7%,42.2%,26.3%,35.7%,56.2%,72.4%,76.1%,68.1%,21.5%,4.87% (active),33.7%,36.1%,60.7%
CC(=O)C(C)Cc1cc2c(cc1C)C(C)(C)CCC2(C)C (stereo not given),107%,105%,99%,109%,104%,100%,102%,102%,79.1%,88.1%,96.7%,93.3%,96.4%,116%,97.1%,77.4%,103%,99.4%,90.7%,106%
Fc1ccc(CNc2c3ccccc3nc3ccccc23)cc1F,39.5%,12.3%,50.7%,34.8%,7.37% (active),57.2%,29.8%,22.1%,65.1%,43.1%,18%,13.4%,66.2%,32.9%,30.3%,35.7%,66.2%,60%,12.5%,82.4%
Cc1ccc(Cc2cnc(NC(=O)c3ccc4noc(-c5ccccc5)c4c3)s2)cc1,102%,91.2%,106%,94.8%,-4.67% (active),98.9%,95.9%,94.7%,99.3%,93.4%,88.6%,65.3%,94.1%,92.2%,96.3%,75.2%,94.9%,77%,93.1%,99%
O=c1oc2ccccc2c(Cl)c1Cl,107%,37.2%,58.5%,62.6%,66.6%,86.5%,106%,81.3%,40%,17.1%,38.9%,105%,82.4%,91.7%,49.1%,101%,46.1%,74.7%,10.5%,72.4%
C=C(C)[C@@H]1CC=C2c3sc(-c4ccc(C)cc4)nc3C[C@@H](C)[C@]2(C)C1,114%,97%,104%,107%,113%,99.7%,104%,102%,105%,100%,104%,98.8%,87.4%,101%,97.5%,95.5%,101%,93.2%,95.3%,103%
Cc1cc(NCc2cc(Nc3ccnc4cc(Cl)ccc34)ccc2F)nc(N2CCCC2)n1,10.8%,-46.2% (active),-65.6% (active),-49.1% (active),-65.5% (active),-2.08% (active),-84.4% (active),-68.5% (active),-17.8% (active),-71.3% (active),-60.7% (active),-40.2% (active),-87.3% (active),28.9%,-64.7% (active),17.5%,-94.2% (active),-62.6% (active),-92.8% (active),-69.4% (active)
O=c1c2c3c(sc2n2c(-c4cc(-c5ccccc5)nn4-c4ccccc4)nnc2n1Cc1ccccc1)CCCC3,107%,27.1%,123%,94.2%,90%,89.2%,5.76% (active),112%,106%,92.4%,91.3%,88.6%,92.3%,89.6%,70.3%,69.1%,129%,103%,92.9%,111%
OC(c1cccc(-n2ccc(C(F)(F)F)n2)c1)c1cnccc1NC1CCCCCC1 (stereo not given),2.76% (active),3.64% (active),-79% (active),-76.4% (active),14.2%,64.4%,81.3%,61.3%,-17.8% (active),-75.1% (active),-39.2% (active),-0.162% (active),64.4%,71.1%,-42.6% (active),41.2%,33.8%,32.2%,-91.4% (active),-65.3% (active)
Cc1ccccc1NC(=O)N/C(N)=N/c1nc(C)c(C)s1,11.2%,9.17% (active),57.1%,50.9%,0.637% (active),59.5%,8.66% (active),-26% (active),67.8%,24%,26.4%,16.6%,-33.2% (active),39.9%,21.3%,30.6%,40.5%,42.7%,37.8%,60.7%
Cc1ccc(S(=O)(=O)N/N=C\c2cc(Cl)ccc2O)cc1,92.1%,82%,95.3%,93.8%,91%,94.7%,92.1%,76.6%,107%,96.2%,81.8%,103%,88.5%,86.2%,90.4%,93.6%,99.6%,106%,88.3%,98.3%
Cc1cccc(NC(=O)CSc2nc3ccccc3[nH]2)c1,107%,102%,105%,88.5%,99%,95.2%,105%,98.1%,111%,107%,104%,122%,84.2%,94.9%,101%,91%,103%,85.1%,96.8%,101%
FC(F)(F)c1cc(Nc2ccc3cc(OCCCN4CCOCC4)ccc3n2)ccc1Cl,47.6%,-27.3% (active),47.4%,-17.8% (active),-0.217% (active),46.9%,-56.7% (active),-0.973% (active),49.2%,19%,-0.426% (active),-50.3% (active),10.8%,41.1%,-10.6% (active),23.5%,64.4%,-29.7% (active),-82.1% (active),13.7%
O=c1c2cc(F)ccc2sc2c(NCCN3CCCCC3)nc3ccccc3c12,53.5%,-30.8% (active),58.5%,35.5%,39.7%,49.7%,56%,70.1%,65.1%,-61.7% (active),13.7%,10.7%,37.3%,66.6%,40.1%,53.1%,70.1%,36.7%,-62.8% (active),-14.9% (active)
COc1ccc(/C=c2\nc3n(-c4ccccc4)c4nc5c6c(sc5c(=N)n4n-3c2=O)CCCC6)cc1,104%,67.2%,97.4%,59.9%,98.4%,88.8%,98.4%,94.9%,106%,96.7%,40.7%,109%,42.9%,84.9%,87.5%,63.5%,70.8%,74.1%,91.2%,102%
O=C(Nc1ccc(Nc2ccncc2)cc1)c1ccc(C(=O)Nc2ccc(Nc3ccncc3)cc2)cc1,85.8%,53.5%,5.82% (active),84.4%,100%,75%,91.7%,82.6%,24.2%,44.2%,79.7%,32.9%,109%,77.4%,64.2%,60.4%,34.4%,38.3%,65.5%,43.4%
CC(=O)[C@@H]1CC[C@]2(COS(=O)(=O)c3ccc(C)cc3)CC[C@]3(C)[C@H](CC[C@@H]4[C@@]5(C)CCCNC(C)(C)[C@@H]5CC[C@]43C)[C@@H]12,86.6%,2.27% (active),88.1%,96.4%,63.9%,73.2%,101%,77.4%,49.9%,79%,32%,2.18% (active),83.2%,91.7%,61.8%,56.8%,76.2%,58.9%,14%,85.6%
COc1nc2c(c(=O)n1C)CN(c1ccccc1)C(=O)CN2C,66.3% [100 µM],55.2% [100 µM],74.3% [100 µM],47.5% [100 µM],60.4% [100 µM],63.4% [100 µM],50.7% [100 µM],60.8% [100 µM],73.6% [100 µM],68% [100 µM],52.7% [100 µM],62.3% [100 µM],45% [100 µM],57.4% [100 µM],62.6% [100 µM],37.7% [100 µM],48.4% [100 µM],43.9% [100 µM],70.3% [100 µM],90.4% [100 µM]
Cc1ccccc1NC(=O)N/C(N)=N/c1nc(-c2cccc([N+](=O)[O-])c2)cs1,69.3%,9.08% (active),33%,50.4%,56.7%,64%,15.8%,41.1%,51.5%,19%,24.8%,17.1%,-9.74% (active),44.1%,40.4%,58%,49.3%,34.1%,-10.5% (active),54.1%
O=C(NCCCNc1cc(-c2cn(-c3ccccc3)nc2-c2cccc(O)c2)ccn1)c1ccccc1,49.7%,-4.2% (active),-5.89% (active),-6.57% (active),24%,44.1%,12%,27.3%,-49.2% (active),3.42% (active),1.17% (active),-2.39% (active),23.1%,65.7%,27.9%,27.2%,-37.8% (active),23.6%,17.3%,4.17% (active)
O=C(O)c1ccc2c(c1Cl)C(=O)c1ccccc1C2=O,107%,73.7%,132%,112%,165%,113%,108%,102%,109%,103%,95.9%,87.5%,73.1%,98.8%,99.1%,116%,102%,97.7%,97.2%,107%
CN(c1ccccc1)c1ccc2c(c1)OCCC21CC1Nc1cnccc1C(=O)O (stereo not given),88.8%,41.2%,67.5%,72.8%,76.4%,60.2%,44.2%,52.7%,77.5%,81.2%,27.1%,75.8%,67.3%,66.6%,43.9%,52.4%,48.7%,62%,34.3%,69.1%
N#CCN1C(=O)C2C3=C(CCCC3)SC2N=C1CN1CCCC1 (stereo not given),99.7%,70.1%,111%,94.9%,88.6%,118%,107%,92.5%,96.8%,120%,74.4%,110%,88.3%,106%,102%,48.5%,98.2%,83.6%,97.7%,120%
